Test results published in PubChem BioAssay (NCATS).
Results filed as inconclusive are left out. Active and inactive are the calls of the source. Calls come from the whole dose curve; as a rule, active = well fitted curve in the direction sought with a large enough effect; inconclusive = small, poorly fitted or top-dose-only effect, or another doubt; inactive = no such curve, though single readings can be large; an effect the other way counts as inactive or inconclusive.

Legend:
C33A = assay: Primary qHTS to identify gynecologic anti-cancer compounds using libraries of approved drugs and bioactive compounds (AID 1345084); conditions: Gynecologic cancer cell panel viability, ATPlite luminescence, 48 h; series mostly up to 57.5 µM; note: nearly all actives have a fitted effect of over 55% in size
Summary of the method: (§1)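 Cells, 1,000 per well, were allowed to settle for 16 h at 37 C before compound addition. Five concentrations were tested for 48 h, and viability was read by ATPlite luminescence after 15 min at room temperature.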

CAOV3 = assay: as above; conditions: Gynecologic cancer cell panel viability, ATPlite luminescence, 48 h; series mostly up to 57.5 µM
Summary of the method: as §1

CASKI = assay: as above; conditions: Gynecologic cancer cell panel viability, ATPlite luminescence, 48 h; series mostly up to 57.5 µM
Summary of the method: as §1

Es-2 = assay: as above; conditions: Gynecologic cancer cell panel viability, ATPlite luminescence, 48 h; series mostly up to 57.5 µM
Summary of the method: as §1

HeLa = assay: as above; conditions: Gynecologic cancer cell panel viability, ATPlite luminescence, 48 h; series mostly up to 57.5 µM
Summary of the method: as §1

Hek293T = assay: as above; conditions: Gynecologic cancer cell panel viability, ATPlite luminescence, 48 h, control line for the selectivity index; series mostly up to 57.5 µM
Summary of the method: as §1

JEG-3 = assay: as above; conditions: Gynecologic cancer cell panel viability, ATPlite luminescence, 48 h; series mostly up to 57.5 µM
Summary of the method: as §1

OV90 = assay: as above; conditions: Gynecologic cancer cell panel viability, ATPlite luminescence, 48 h; series mostly up to 57.5 µM
Summary of the method: as §1

PA-1 = assay: as above; conditions: Gynecologic cancer cell panel viability, ATPlite luminescence, 48 h; series mostly up to 57.5 µM
Summary of the method: as §1

SKOV3 = assay: as above; conditions: Gynecologic cancer cell panel viability, ATPlite luminescence, 48 h; series mostly up to 57.5 µM
Summary of the method: as §1

Tov-21-G = assay: as above; conditions: Gynecologic cancer cell panel viability, ATPlite luminescence, 48 h; series mostly up to 57.5 µM
Summary of the method: as §1

Tov112D = assay: as above; conditions: Gynecologic cancer cell panel viability, ATPlite luminescence, 48 h; series mostly up to 57.5 µM
Summary of the method: as §1

[1] = Drug repurposing screens with cells derived from glioblastoma tumor samples (AID 1345199); conditions: GBM patient neurospheres viability, ATP luminescence, 48 h; note: nearly all actives have a fitted effect of over 40% in size; note: potency is the fitted concentration of half-maximal effect
Summary of the method: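 Four patient lines of CD133+ GBM neurospheres were screened at several concentrations; hits were retested in those lines plus three slower-growing GBM lines, using 48-hour treatment and ATP-based viability.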

[2] = qHTS assay to identify inhibitors of the type 1 interferon - major histocompatibility complex class I in skeletal muscle: Counter screen cell viability and HiBit confirmation (AID 1347412); conditions: iHSKM muscle cells + IFN-b, HiBiT or CellTiter-Glo, 24 h; note: nearly all actives have a fitted effect of over 60% in size; note: potency is the fitted concentration of half-maximal effect
Summary of the method: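 Duplicate plates, pinned identically: one read for HiBiT-tagged endogenous HLA-B luminescence, the other for ATP-content viability via CellTiter Glo. Cells were genome-engineered human myoblasts given 4 ng/ml IFN-b; compounds 12-pt, 1:3 from 46 uM final; 24 hr exposure.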
% is set by controls: 0 for no effect and ±100 for the full control effect.

O=C([C@@H]1CCCN(c2ccc3[nH]c(C4(n5cc(Cl)cn5)CC4)nc3n2)C1)N1CCCC1
inactive: Potency (C33A) | Potency (CAOV3) | Potency (CASKI) | Potency (Es-2) | Potency (HeLa) | Potency (Hek293T) | Potency (JEG-3) | Potency (OV90) | Potency (PA-1) | Potency (SKOV3) | Potency (Tov-21-G) | Potency (Tov112D)

CCOC(=O)N1CCC(N2CCC[C@@H](NC(=O)c3ccccc3C)C2)CC1
inactive: Potency (C33A) | Potency (CAOV3) | Potency (CASKI) | Potency (Es-2) | Potency (HeLa) | Potency (Hek293T) | Potency (JEG-3) | Potency (OV90) | Potency (PA-1) | Potency (SKOV3) | Potency (Tov-21-G) | Potency (Tov112D)

C=C(C)C(=O)O[C@H]1[C@H]2C(=C)C(=O)O[C@@H]2/C=C(\CO)CC/C=C(/C=O)[C@@H]1O
inactive: Potency (C33A) | Potency (CAOV3) | Potency (CASKI) | Potency (Es-2) | Potency (HeLa) | Potency (Hek293T) | Potency (JEG-3) | Potency (OV90) | Potency (PA-1) | Potency (SKOV3) | Potency (Tov-21-G) | Potency (Tov112D)

Cc1ccc(C)c(NS(=O)(=O)c2cc(C(=O)Nc3ccccc3-c3ccccc3)ccc2C)c1
inactive: Potency (C33A) | Potency (CAOV3) | Potency (CASKI) | Potency (Es-2) | Potency (HeLa) | Potency (Hek293T) | Potency (JEG-3) | Potency (OV90) | Potency (PA-1) | Potency (SKOV3) | Potency (Tov-21-G) | Potency (Tov112D)

N#Cc1ccc(N2N=C3c4ccc(C(=O)O)cc4CC[C@@H]3[C@@H]2C2CCCC2)cc1Cl
inactive: Potency (C33A) | Potency (CAOV3) | Potency (CASKI) | Potency (Es-2) | Potency (HeLa) | Potency (Hek293T) | Potency (JEG-3) | Potency (OV90) | Potency (PA-1) | Potency (SKOV3) | Potency (Tov-21-G) | Potency (Tov112D)

COc1ccc(C2Oc3c(OC)cc(CCCO)cc3C2COC2OC(CO)C(O)C(O)C2O)cc1OC (configuration not stated)
inactive: Potency (C33A) | Potency (CAOV3) | Potency (CASKI) | Potency (Es-2) | Potency (HeLa) | Potency (Hek293T) | Potency (JEG-3) | Potency (OV90) | Potency (PA-1) | Potency (SKOV3) | Potency (Tov-21-G) | Potency (Tov112D)

C=C1C(=O)O[C@H]2C1CCC(C)=C1C(=O)C=C(C)[C@@]12O (some centres not stated)
inactive: Potency (C33A) | Potency (CAOV3) | Potency (CASKI) | Potency (Es-2) | Potency (HeLa) | Potency (Hek293T) | Potency (JEG-3) | Potency (OV90) | Potency (PA-1) | Potency (SKOV3) | Potency (Tov-21-G) | Potency (Tov112D)

C=C1C(=O)O[C@@H]2/C=C(\CO)CC/C=C(\CO)[C@H](OC(C)=O)C(OC(=O)C(C)CC)C12 (some centres not stated)
inactive: Potency (C33A) | Potency (CAOV3) | Potency (CASKI) | Potency (Es-2) | Potency (HeLa) | Potency (Hek293T) | Potency (JEG-3) | Potency (OV90) | Potency (PA-1) | Potency (SKOV3) | Potency (Tov-21-G) | Potency (Tov112D)

CN1CCN(C2=Nc3ccccc3Nc3ccc(Cl)cc32)CC1
inactive: Potency (C33A) | Potency (CAOV3) | Potency (CASKI) | Potency (Es-2) | Potency (HeLa) | Potency (Hek293T) | Potency (JEG-3) | Potency (OV90) | Potency (PA-1) | Potency (SKOV3) | Potency (Tov-21-G) | Potency (Tov112D)

CCN(CC)CCCS(=O)(=O)N[C@H](CCc1ccccc1)c1nc(Cc2ccc(Br)cc2)no1
inactive: Potency (C33A) | Potency (CAOV3) | Potency (CASKI) | Potency (Es-2) | Potency (HeLa) | Potency (Hek293T) | Potency (JEG-3) | Potency (OV90) | Potency (PA-1) | Potency (SKOV3) | Potency (Tov-21-G) | Potency (Tov112D)

Cc1ccnc(NC(=O)C(C)c2cccc(C(=O)c3ccccc3)c2)c1 (configuration not stated)
inactive: Potency (C33A) | Potency (CAOV3) | Potency (CASKI) | Potency (Es-2) | Potency (HeLa) | Potency (Hek293T) | Potency (JEG-3) | Potency (OV90) | Potency (PA-1) | Potency (SKOV3) | Potency (Tov-21-G) | Potency (Tov112D)

C=C1C(=O)OC2C1CCC1(C)C(O)CCC(=C)C21 (configuration not stated)
inactive: Potency (C33A) | Potency (CAOV3) | Potency (CASKI) | Potency (Es-2) | Potency (HeLa) | Potency (Hek293T) | Potency (JEG-3) | Potency (OV90) | Potency (PA-1) | Potency (SKOV3) | Potency (Tov-21-G) | Potency (Tov112D)

COc1ccnc(CS(=O)c2nc3cc(OC(F)F)ccc3[nH]2)c1OC (configuration not stated)
active: Potency ([1]; tumour line A) 28.2 µM
inactive: activity, negative = cell killing ([1]; at 45.9 µM (top of the series), tumour line B) -14.8% | activity, negative = cell killing ([1]; at 45.9 µM (top of the series), tumour line D) -24.9% | activity, negative = cell killing ([1]; at 46.1 µM (top of the series), tumour line C) -12.9%

C1=C/COCc2cc(ccc2OCCN2CCCC2)Nc2nccc(n2)-c2cccc(c2)COC/1
active: Potency ([2]; HiBiT) 3.52 µM

Cc1cc(-c2nc3cc(F)ccc3s2)ccc1NC(=O)[C@@H](N)CCCCN
active: Potency ([2]; Viability) 22.2 µM

Cn1ncc2cc(-c3cnc(N)c(Cl)c3N3CCC4(CCNC4=O)CC3)ccc21
inactive: activity change, negative = inhibition ([2]; Viability, at 45.9 µM (top of the series)) 5.32%

CC(=O)O[C@@H]1CC[C@@]2(C)[C@H](CC[C@@H]3[C@@H]2C[C@H](OC(C)=O)[C@]2(C)[C@@H](C(C)=O)CC[C@@H]32)C1
inactive: Potency (C33A) | Potency (CAOV3) | Potency (CASKI) | Potency (Es-2) | Potency (HeLa) | Potency (Hek293T) | Potency (JEG-3) | Potency (OV90) | Potency (PA-1) | Potency (Tov-21-G) | Potency (Tov112D)
